Bioassay records deposited in PubChem BioAssay by National Center for Advancing Translational Sciences (NCATS).
ELG1 DNA repair: qHTS screen for small molecules that inhibit ELG1-dependent DNA repair in human embryonic kidney (HEK293T) cells expressing luciferase-tagged ELG1 | 2.3% of 330,000 active | HEK293T ELG1-luciferase reporter, luminescence, 16 h; DNA damage induced by 5-fluorouridine | AID 504467, 2011 | Potency, µM (doses to about 46.1 µM), without a hit: at the highest dose activity change, negative = inhibition, hits mostly inhibitors; note: potency is the fitted concentration of half-maximal effect; nearly all actives have a fitted effect of over 55% in size
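Quantitative HTS, concentration-response format. 2,000 cells/well co-treated with 5-fluorouridine and compound, 16 hr in 5% CO2 at 37 °C; ONE-Glo luminescence read after 30 min.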
TDP1 inh: qHTS Assay for Inhibitors of Tyrosyl-DNA Phosphodiesterase (TDP1); Tyrosyl-DNA phosphodiesterase 1 (Homo sapiens), Q9NUW8; recombinant TDP1, AlphaScreen DNA substrate cleavage; Potency, µM (doses to about 130 µM), without a hit: top-dose activity change, negative = inhibition, hits mostly inhibitors; 0.28% of 350,000 active; AID 485290, 2010; note: potency is the fitted concentration of half-maximal effect; nearly all actives have a fitted effect of over 40% in size
Target sequence (Q9NUW8 whole entry, looked up): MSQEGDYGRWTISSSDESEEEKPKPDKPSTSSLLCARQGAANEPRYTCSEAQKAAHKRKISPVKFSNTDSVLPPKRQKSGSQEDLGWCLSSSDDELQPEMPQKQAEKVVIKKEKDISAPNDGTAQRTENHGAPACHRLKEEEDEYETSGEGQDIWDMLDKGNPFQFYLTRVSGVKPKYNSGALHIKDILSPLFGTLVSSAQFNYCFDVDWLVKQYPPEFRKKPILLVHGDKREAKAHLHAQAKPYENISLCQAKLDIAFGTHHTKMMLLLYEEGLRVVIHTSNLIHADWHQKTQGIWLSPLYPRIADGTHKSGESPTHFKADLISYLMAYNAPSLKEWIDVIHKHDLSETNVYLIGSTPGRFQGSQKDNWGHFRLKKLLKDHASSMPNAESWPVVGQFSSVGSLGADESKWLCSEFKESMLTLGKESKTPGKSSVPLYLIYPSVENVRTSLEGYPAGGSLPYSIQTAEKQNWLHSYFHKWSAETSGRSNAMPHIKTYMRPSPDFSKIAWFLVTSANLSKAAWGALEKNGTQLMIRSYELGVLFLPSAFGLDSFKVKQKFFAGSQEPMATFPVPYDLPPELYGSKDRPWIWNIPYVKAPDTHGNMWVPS
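Steps: enzyme plus compound, 15 min RT; add biotin/phosphotyrosine-FITC oligonucleotide (15 nM final), react 5 min; add donor/acceptor beads (10 ug/ml final), 10 min; read AlphaScreen. Tdp1 at 1 nM final.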
TDP1 cell noCPT: qHTS for Inhibitors of human tyrosyl-DNA phosphodiesterase 1 (TDP1): qHTS in cells in absence of CPT. DT40 Tdp1-/- hTDP1 cells, no CPT, ATP luminescence, 48 h. AID 686978, 2013. Potency, µM (highest dose often 46.2 µM), for the others: at the top dose activity change, negative = growth inhibition, actives largely listed as inhibitors. 15% of 420,000 active; note: potency is the fitted concentration of half-maximal effect; nearly all actives have a fitted effect of over 55% in size
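Stably hTDP1-transfected Tdp1-null chicken DT40 cells were treated with library compounds minus camptothecin and grown for at least 48 hr at 37 °C, after which cellular ATP was quantified by luminescence.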
DT40 TDP1 CPT: qHTS for Inhibitors of human tyrosyl-DNA phosphodiesterase 1 (TDP1): qHTS in cells in presence of CPT | chicken DT40 Tdp1-/-;hTDP1 cells + 20 nM CPT, ATP luminescence, 48 h | Potency, µM (series often up to 46.2 µM), without a hit: top-dose activity change, negative = growth inhibition, usual class: inhibitors | 12% of 420,000 active; note: potency is the fitted concentration of half-maximal effect; nearly all actives have a fitted effect of over 55% in size
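Chicken DT40 Tdp1-/- cells complemented with human TDP1, 400 cells/well, exposed to compounds plus 20 nM camptothecin for at least 48 h at 37 C; viability read as ATP content by CellTiter-Glo luminescence.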
IL1B secr inh: qHTS for Inhibitors of Inflammasome Signaling: IL-1-beta AlphaLISA Primary Screen; THP-1 LPS/ATP IL-1B secretion, AlphaLISA, 16 h; hits give low values; AID 743279, 2014; activity change, % at 57.5 µM; 4.7% of 360,000 active; in the data active = activity change below about -50%; inconclusive = mostly about -30% to -49%
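Secreted IL-1B measured by AlphaLISA bead assay after 16 h compound exposure of THP-1 cells; compounds (final up to 57.5 uM) added 1 h before LPS (250 ng/mL) and ATP (1.25 mM) stimulation; lower signal means less secretion.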
Giardia kill: Small Molecules that selectively kill Giardia lamblia: qHTS; Giardia lamblia trophozoite viability; activity change, % at 7.66 µM, hits read low; 0.15% of 340,000 active; in the data active = activity change below about -80%; inconclusive = between about -30% and that limit;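 note: parasites exposed to compound for two days anaerobically before the ATP read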
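Giardia trophozoites, 100 cells per well, were exposed to compounds for 48 hrs at 37 deg C under anaerobic conditions; viability was then read as ATP content by bioluminescence after 15-30 min at room temperature.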
An asterisk follows results filed as active. This is a sample that favours compounds with a hit; in the whole collection about 19% have one here. Unless noted, calls come from the whole dose curve; as a rule, active = well fitted curve in the direction sought with a large enough effect; inconclusive = small, poorly fitted or top-dose-only effect, or another doubt; inactive = no such curve, though single readings can be large; an effect the other way counts as inactive or inconclusive. % is set by controls: 0 for no effect and ±100 for the full control effect.

COc1ccc(Cl)cc1N(C(C)C(=O)NC1CCCC1)S(C)(=O)=O (stereo not given) was read as ELG1 DNA repair 3%, TDP1 inh 0%, TDP1 cell noCPT 9%, DT40 TDP1 CPT 19%, IL1B secr inh -6 and Giardia kill 12.
COc1ccc(OC)c(NC(=O)c2sc3ncnc(N4CCN(c5ccccn5)CC4)c3c2C)c1 was read as ELG1 DNA repair 2.6µM*, TDP1 inh 4%, TDP1 cell noCPT 21µM*, DT40 TDP1 CPT inconclusive, IL1B secr inh 14 and Giardia kill -12.
For COC(=O)C(Cc1ccccc1)NC(=S)NC(=O)c1ccccc1 (stereo not given) the results were ELG1 DNA repair -21%, TDP1 inh 0%, TDP1 cell noCPT 18µM*, DT40 TDP1 CPT inconclusive, IL1B secr inh 9 and Giardia kill -14.
Screening Cn1cc(CN2CCCC(C(=O)c3cc(F)ccc3F)C2)c2ccccc21 (stereo not given) returned ELG1 DNA repair inconclusive, TDP1 inh 6%, TDP1 cell noCPT 16µM*, DT40 TDP1 CPT inconclusive, IL1B secr inh -71* and Giardia kill -3.
Screening Cc1ccc2cc(C3CC(c4cccs4)=NN3S(C)(=O)=O)c(Cl)nc2c1 (stereo not given) returned ELG1 DNA repair inconclusive, TDP1 inh 0%, TDP1 cell noCPT -26%, DT40 TDP1 CPT inconclusive, IL1B secr inh -22 and Giardia kill 16.
For O=C(CN1C(=O)CCC1=O)Nc1nc(-c2ccc(Oc3ccccc3)cc2)cs1 the results were ELG1 DNA repair inconclusive, TDP1 inh -14%, TDP1 cell noCPT inconclusive, DT40 TDP1 CPT -22%, IL1B secr inh 52 and Giardia kill 5.
Screening NC(=O)c1ccccc1N/C=C/C(=O)c1cccs1 returned ELG1 DNA repair inconclusive, TDP1 inh 8%, TDP1 cell noCPT -22%, DT40 TDP1 CPT -15%, IL1B secr inh -21 and Giardia kill -2.
`Fc1ccccc1CNCCC(Cc1ccccc1)c1ccc2c(c1)OCO2` (stereo not given) gave ELG1 DNA repair -15%, TDP1 inh 5%, TDP1 cell noCPT inconclusive, DT40 TDP1 CPT inconclusive, IL1B secr inh -98* and Giardia kill -10.
Oc1ccccc1C1SC(c2ccccc2O)SC(c2ccccc2O)S1 (stereo not given) was read as TDP1 cell noCPT inconclusive, DT40 TDP1 CPT inconclusive, IL1B secr inh -89* and Giardia kill -29.
For COc1ccc(C(=O)Nc2ccc3ncccc3c2)cc1 the results were ELG1 DNA repair inconclusive, TDP1 cell noCPT inconclusive, DT40 TDP1 CPT 5.8µM*, IL1B secr inh -24 and Giardia kill inconclusive.
For Fc1ccc(-c2nc(Nc3ccc(F)c(Cl)c3)nc3c2COc2ccccc2-3)cc1 the results were TDP1 inh 11%, TDP1 cell noCPT inconclusive and DT40 TDP1 CPT inconclusive.
For COc1ccc(S(=O)(=O)N2CCOC23CCN(S(=O)(=O)c2cccs2)CC3)cc1 the results were ELG1 DNA repair -10%, TDP1 inh -3%, TDP1 cell noCPT 16µM*, DT40 TDP1 CPT 13µM*, IL1B secr inh 1 and Giardia kill -23.
For CC(=O)Nc1ccc(C(=O)N2CCCCC2c2cc(C(=O)Nc3ccccc3Cl)no2)cc1 (stereo not given) the results were TDP1 cell noCPT -1%, DT40 TDP1 CPT -18% and IL1B secr inh 0.
For CCN1C(=O)C(O)(CC(=O)c2ccc(-n3cccc3)cc2)c2ccccc21 (stereo not given) the results were ELG1 DNA repair -9%, TDP1 inh 5%, TDP1 cell noCPT inconclusive, DT40 TDP1 CPT inconclusive, IL1B secr inh -21 and Giardia kill -16.
`CCN(CC)C(=O)COc1ccc(/C=N/NC(=O)c2cc(-c3ccccc3OC)nc3ccccc23)cc1OC` gave TDP1 cell noCPT inconclusive, DT40 TDP1 CPT inconclusive and Giardia kill -17.
